# RORg inh: inhibitors of mouse ROR gamma transcriptional activity; Potency, µM (series often up to 53.6 µM), without a hit: at the highest dose activity change, negative = inhibition, most hits filed as inhibitors; AID 2551; P51450; Drosophila S2 Gal4-RORgamma UAS-luciferase reporter, 20 h; 310,000 tested, 5.4% active; further: potency means the concentration at half of the fitted maximal effect; nearly all actives have a fitted effect of over 60% in size
#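 In this cell-based reporter format, copper sulfate (700 uM final) drives Gal4–ROR gamma fusion expression from a metallothionein promoter in Drosophila Schneider cells; compounds preincubated 1 hr, reporter read after 20 hr at ambient temperature.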
# ELG1 repair inh: blocks ELG1-dependent DNA repair in HEK293T cells. HEK293T ELG1-luciferase reporter, luminescence, 16 h; DNA damage induced by 5-fluorouridine. Potency, µM (titrated, usually from 46.1 µM), inactives show at the highest dose activity change, negative = inhibition, usual class: inhibitors. 330,000 tested, 2.3% active; further: potency means the concentration at half of the fitted maximal effect; nearly all actives have a fitted effect of over 55% in size
#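 Overnight (16 hr) co-exposure of 2,000 cells/well to 5-fluorouridine and compound at 37 °C preceded detection. Luciferase was quantified via ONE-Glo luminescence; loss of signal denotes inhibition.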
# B2AR arrestin: recruits beta-arrestin to the human beta2-adrenergic receptor | P07550 | beta-arrestin recruitment to beta2AR, cell-based reporter | Potency, µM (highest dose often 46.1 µM), for the others: at the top dose activation, hits mostly activators | 330,000 tested, 0.02% active | AID 492947;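 further: potency means the concentration at half of the fitted maximal effect; 0% = DMSO controls and full agonism = EC100 isoproterenol or metaproterenol; nearly all actives have a fitted effect of over 65% in size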
# Target sequence (P07550 whole entry, looked up): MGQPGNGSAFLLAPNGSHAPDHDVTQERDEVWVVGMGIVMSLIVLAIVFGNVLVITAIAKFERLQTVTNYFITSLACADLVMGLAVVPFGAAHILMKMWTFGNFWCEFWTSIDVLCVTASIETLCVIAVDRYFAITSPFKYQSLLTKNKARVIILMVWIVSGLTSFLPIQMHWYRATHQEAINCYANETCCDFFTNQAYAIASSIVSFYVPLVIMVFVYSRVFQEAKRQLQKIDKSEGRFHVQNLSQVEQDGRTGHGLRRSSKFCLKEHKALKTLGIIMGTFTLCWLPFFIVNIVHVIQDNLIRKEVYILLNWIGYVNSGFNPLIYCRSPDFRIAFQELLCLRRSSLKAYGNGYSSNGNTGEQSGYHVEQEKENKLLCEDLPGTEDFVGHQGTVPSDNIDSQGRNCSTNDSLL
# TSHR antagonist: human thyrotropin receptor antagonism; P16473; TSHR-expressing cells, TSH-stimulated cAMP HTRF, 2 h; hits give low values; 330,000 tested, 0.2% active; activity change, negative = inhibition, % at 11.5 µM;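 active means activity change below a set negative limit, meaning inhibition stronger than a set level, cut at about -70% in these data; inconclusive means activity change between two set negative limits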
#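 Freshly harvested TSHR cells receive pin-tooled compound, then EC80 TSH at 4nM final. After 2 hours at 37 deg C, antibody in lysis buffer and cAMP-d2 are added; 30 minutes at ambient temperature precede the HTRF read.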
# VP16 counter: inhibits Gal4-VP16 luciferase reporter, ROR gamma counter-screen; Drosophila S2 Gal4-VP16 UAS-luciferase, luminescence, 20 h; Potency, µM (series often up to 53.6 µM), without a hit: top-dose activity, negative = inhibition, usual class: inhibitors; 310,000 tested, 3.5% active;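 further: Gal4-VP16 expression switched on by copper sulfate through the metallothionein promoter; potency means the concentration at half of the fitted maximal effect; nearly all actives have a fitted effect of over 50% in size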
# An asterisk follows results filed as active; ? = inconclusive; nt = no result shown; ! = repeats disagree; [ ] = remark or other dose. An excerpt weighted towards active compounds, which were near 7.5% of everything screened. Unless noted, the call rests on the fitted dose curve; in most records, active means well fitted curve in the direction sought with a large enough effect; inconclusive means small, poorly fitted or top-dose-only effect, or another doubt; inactive means no such curve, though single readings can be large; an effect the other way counts as inactive or inconclusive. Unless noted, on the % scale 0 is the no-effect control and ±100 the full control effect.
SMILES,RORg inh,ELG1 repair inh,B2AR arrestin,TSHR antagonist,VP16 counter
Cc1cc(C)n(CCC(=O)N/N=C/c2ccccc2O)n1,1.3µM*,?,0%,-11,1.3µM*
COc1ccc(NC(=S)NN2CCOCC2)cc1OC,-27%,-5%,0%,23,1%
CCN1C(=O)[C@H]2[C@H]3[C@H](O)[C@H](O)C/C(=N/O[C@@H]4O[C@@H](COC(C)=O)[C@@H](OC(C)=O)[C@@H](OC(C)=O)[C@H]4OC(C)=O)[C@@H]3CC[C@@H]2C1=O,7%[10 µM],nt,nt,nt,-8%[10 µM]
Cc1ccc(C(=O)CCC(=O)NNC(=O)c2ccccc2O)cc1,nt,5%,0%,-1,nt
O=C(CSc1ccccc1)Nc1ccc(-c2nc3ccccc3[nH]2)cc1,?,?,-1%,-8,?
CCNc1ncc2nc(-c3cccs3)c(=O)n(-c3ccccc3)c2n1,-25%,nt,nt,nt,-17%
Cc1ccc(-n2cc(CN3CCCN(C=O)CC3)c(-c3ccc(F)cc3)n2)cc1,4%,23µM*,0%,25,7%
O=C1C2C3C=CC(C3)C2C(=O)N1c1ccc(N2CCN(c3ccccn3)CC2)c([N+](=O)[O-])c1 (stereo not given),?,-22%,-1%,-5,4µM*
CCCNC(=O)OC[C@@H]1O[C@H](CCON=C(C)C)C=C[C@@H]1Oc1ccc(OC)cc1,1%[10 µM],nt,nt,nt,-1%[10 µM]
Oc1ccc(N=C/C=C/c2cccc(Br)c2)cc1-c1nc2ccccc2s1,?,?,4%,-4,7.9µM*
CCC(=O)NC(=S)Nc1cccc(C(C)=O)c1,11µM*,5%,0%,20,13%
COc1ccc(-c2nn(-c3ccccc3)cc2/C=N/NC(=S)NC(C)C)cc1OC,1.4µM*,12µM*,0%,-3,2.2µM*
CC(NC(=O)/C(C#N)=C/c1ccc([N+](=O)[O-])o1)c1ccccc1 (stereo not given),5µM*,-26%,0%,-48,2.5µM*
O=C(NCCc1c[nH]c2ccccc12)C1CCC(Cn2c(=S)[nH]c3ccccc3c2=O)CC1 (stereo not given),7.1µM*,?,-1%,-4,13µM*
CCN1CCN(C(=S)Nc2sc(C)c(-c3ccccc3)c2C(=O)OC)CC1,?,16µM*,0%,2,-7%
Cc1ccc(O)c(NC(=S)NC(=O)/C=C/c2ccccc2)c1,-15%,4%,0%,-11,9%
Cc1cc(C)n(-c2nc(NCCCN(C)C)c3c4c(sc3n2)COC(C)(C)C4)n1,?,5%,0%,17,1%
CCCC(=O)Nc1ncnc2c1ncn2C1OC2COP(=O)(O)OC2C1OC(=O)CCC (stereo not given),1%,nt,nt,nt,1%
Clc1cccc(Cl)c1CO/N=C/c1c(-c2ccccc2)nc2n1CCS2,7.1µM*,-27%,0%,19,-2%
Fc1ccc(NC(=S)Nc2ccc(F)c(Cl)c2)cc1Cl,1.8µM*,?,0%,-9,-23%
COc1cc(OC)cc(-c2nnc(Nc3nc4c(F)cccc4s3)o2)c1,0.71µM*,0%,0%,nt,1.6µM*
COc1cccc(CN(C)C(=O)CCN=C2NS(=O)(=O)c3ccccc32)c1,nt,?,0%,nt,nt
COc1c2c(cc3c1C(c1c(O)c4ccccc4oc1=O)N(C)CC3)OCO2 (stereo not given),1%,nt,nt,nt,-23%
CC(=O)c1cccc(NC(=O)Nc2cccnc2)c1,?,3.7µM*,0%,12,-8%
CN(C(=S)Oc1ccc(C(=O)Nc2ccccc2)cc1)c1ccccc1,15%,18µM*,2%,-5,?
SMILES,RORg inh,ELG1 repair inh,B2AR arrestin,TSHR antagonist,VP16 counter
NS(=O)(=O)c1ccc(NC(=O)CCC(=O)O)cc1,-4%,nt,nt,nt,4%
COc1ccc(CNS(=O)(=O)c2ccc3c(c2)NC(=O)C(C)S3)cc1 (stereo not given),27%,?,0%,14,0%
CCc1ccccc1NC(=O)C/C(C)=N/NC(=O)COc1ccccc1C,11µM*,12%,0%,nt,?
CC1NC(=O)C(N)CNC(=O)C(C2CCN=C(N)N2)NC(=O)/C(=C/NC(N)=O)NC(=O)C(CNC(=O)CC(N)CCCN)NC1=O (stereo not given),7%,nt,nt,nt,0%
COc1ccc(CCNC(=O)c2cc3c(=O)n4cccc(C)c4nc3n(Cc3ccncc3)c2=N)cc1,-43%,-1%,0%,4,0%
CCCc1ccc(-c2cc(C(=O)NC3=NCCS3)c3ccccc3n2)cc1,1.8µM*,?,0%,1,1.6µM*
c1ccc(CNCCNCc2ccccc2)cc1,2%,nt,nt,nt,3%
O=C(Nc1cccc(F)c1)N1CC2(CCN(S(=O)(=O)c3ccccc3)CC2)C1,21%,nt,nt,nt,0%
CSCC[C@H](NC(=O)[C@H](CCCNC(=N)N)NC(=O)[C@H](Cc1ccc(O)cc1)NC(=O)[C@@H]1CCCN1C(=O)CNC(=O)[C@H](CCC(=O)O)NC(=O)[C@H](CC(=O)O)NC(=O)[C@H](CCCCN)NC(=O)[C@H](CCCCN)NC(=O)[C@H](CCC(=O)O)NC(=O)[C@H](C)N)C(=O)N[C@@H](CCC(=O)O)C(=O)N[C@@H](Cc1cnc[nH]1)C(=O)N[C@@H](Cc1ccccc1)C(=O)N[C@@H](CCCNC(=N)N)C(=O)N[C@@H](Cc1c[nH]c2ccccc12)C(=O)NCC(=O)N[C@@H](CO)C(=O)N1CCC[C@H]1C(=O)N1CCC[C@H]1C(=O)N[C@@H](CCCCN)C(=O)N[C@@H](CC(=O)O)C(=O)O,10%,nt,nt,nt,5%
Cc1cc2c(nc1C)CCCCN2C[C@H](O)CN1CCCc2nc(-c3ccc(Br)cc3)ccc21,5%[10 µM],nt,nt,nt,-16%[10 µM]
O=C(CCc1ccccc1)NC1C2CC3CC(C2)CC1C3 (stereo not given),22%,3%,0%,-10,-3%
O=c1c2ccccc2[nH]c(=S)n1Cc1ccccc1,4µM*,5%,-1%,-6,5µM*
O=S(=O)(c1ccccc1F)N1CCN(c2nc(-c3cccnc3)nc3ccccc23)CC1,nt,18µM*,0%,-24,nt
Cc1cc2c(c(=O)n1Cc1cccnc1)C(Cc1ccccc1)C(C#N)=C(N)O2 (stereo not given),?,-16%,0%,-9,14µM*
CC(=O)N[C@H](C(=O)O)C(C)(C)SN=O,nt,nt,nt,-14,nt
Nc1cc(=O)[nH]c(SCc2ccc(Cl)cc2)n1,16%,?,0%,-4,1%
CCCCNc1c(-c2ccc(SC(C)CC)c(OC)c2)nc2ccc(Cl)cn12 (stereo not given),nt,-14%,-2%,-15,nt
CCC(=O)C1CCCN(C(=O)c2ccc(OC)c(OC3CCN(C(C)=O)CC3)c2)C1 (stereo not given),-7%,4%,0%,-7,26%
CC[C@H](C)[C@H](NC(=O)[C@H](CC(C)C)NC(=O)[C@H](CO)NC(=O)[C@H](CCC(=O)O)NC(=O)[C@H](CC(C)C)NC(=O)[C@H](Cc1ccc(O)cc1)NC(=O)[C@H](CCCCN)NC(=O)[C@H](CCCCN)NC(=O)[C@H](C)NC(=O)[C@H](CO)NC(=O)[C@H](CC(C)C)NC(=O)[C@H](CCC(N)=O)NC(=O)CNC(=O)[C@H](CC(C)C)NC(=O)[C@H](CC(C)C)NC(=O)[C@H](CCCNC(=N)N)NC(=O)[C@H](CO)NC(=O)[C@H](Cc1ccccc1)NC(=O)[C@H](CC(=O)O)NC(=O)[C@H](CO)NC(=O)[C@@H](NC(=O)[C@H](Cc1ccccc1)NC(=O)[C@@H](NC(=O)CNC(=O)[C@H](CC(=O)O)NC(=O)[C@H](C)NC(=O)[C@@H](N)Cc1cnc[nH]1)C(C)C)[C@@H](C)O)C(N)=O,19%,nt,nt,nt,5%
COc1ccc(-n2c(COc3cccc(C)c3)n[nH]c2=S)cc1,3.5µM*,12%,0%,-2,5µM*
CC(C)CO/N=C1/C[C@@H](O)[C@@H](O)[C@@H]2[C@@H]3C(=O)N([C@@H](C)c4ccccc4)C(=O)[C@H]3CC[C@@H]12,20%[10 µM],nt,nt,nt,-3%[10 µM]
CCOC(=O)c1c(NC(=O)CCN2CCOCC2)sc(C)c1-c1ccccc1,27%,21µM*,0%,-8,-8%
N#Cc1ccc(OCC(O)CN2CCN(c3ncc(C(F)(F)F)cc3Cl)CC2)cc1 (stereo not given),-24%,5.8µM*,0%,-38,0%
C/C(CCC12CC3CC(CC(C3)C1)C2)=N\NC(N)=S,1.3µM*,?,?,-23,4.5µM*
Fc1cccc(NC(=S)N2CCCCC2)c1,13µM*,3%,0%,-1,?
